Here are results for 40 compounds from PubChem BioAssay (Tox21).

Results filed as inconclusive are left out. Entries that show only a call come without a potency. The source holds several records for some structures; these can differ, active in one and inactive in another. Calls of active or inactive are those of the source. Calls follow the shape of the dose curve; as a rule, active = well fitted cell-killing curve with a large enough effect in the repeat runs; inconclusive = weak or mixed curves, or effect the other way; inactive = no such curve, though single readings can be large or run the other way.
Potency is read from the fitted curve at half-maximal effect.

A short description of the assay: qHTS assay to identify small molecule agonists of the RXR signaling pathway - cell viability counter screen (AID 1159529). Also: nearly all actives have a fitted effect of over 50% in size. Conditions: RXR-alpha-bla HEK293T viability, CellTiter-Glo, 16 h; series mostly up to 76.8 µM; activity change, negative = cytotoxicity: at the top concentration. The source says: National Center for Advancing Translational Sciences [NCATS]
NIH Chemical Genomics Center [NCGC]
U.S. Environmental Protection Agency [EPA]
National Institutes of Environmental Health Sciences [NIEHS]
National Toxicology Program [NTP]
U.S. Food and Drug Administration [FDA]
The Retinoid X receptor (RXR), a nuclear hormone receptor expressed in liver, spleen, placenta, epidermis, central nervous system. These receptors are able to form homo and heterodimers with other nuclear receptors and due to this heterodimerizing ability, RXR functions as master regulators producing diverse physiological effects. Three subtypes of RXR exist; alpha, beta and gamma. Retinoid X receptor alpha (RXR-alpha) has potential roles in metabolic signaling pathways, skin alopecia, dermal cysts, cardiac development, insulin sensitization etc. Therefore screening environmental chemicals on RXR-alpha signaling can be used for the studies focused on such therapeutic applications. For quantification of RXR-alpha ligands signaling, GeneBLAzer RXR alpha-UAS-bla HEK 293T (Life Technologies, Carlsbad, CA) cells containing a beta-lactamase reporter-gene under control of Retinoid X receptor-alpha response element were used to screen Tox21 10K library. The cytotoxicity of the Tox21 compound library against the RXR-alpha HEK 293T cell line was tested in parallel by measuring cell viability using CellTiter-Glo assay (Promega Corporation, Madison, WI) in the same wells.
Tox21 Assay Protocol Summary:
RXR-alpha HEK 293T cells were dispensed at 2,000 cells/6 uL of assay medium containing 2% charcoal-stripped FBS using a Multidrop Combi (ThermoFisher Scientific, Waltham, MA) dispenser. The assay was performed in black wall/clear-bottom 1536-well plates (Greiner Bio-One North America Inc. Monroe, NC). Tetraoctyl ammonium bromide was used as a positive control in the cytotoxicity screen. After the assay plates were incubated at 37 C and 5% CO2 for 5 hr, 23 nL of compounds dissolved in DMSO, positive control or DMSO only were transferred to the assay plate by a Pintool station (Kalypsys, San Diego, CA). The assay plates were incubated at 37 C and 5% CO2 for 16 hr. One uL of LiveBLAzer B/G FRET substrate (Life Technologies) was added using a Flying Reagent Dispenser (FRD) (Aurora Discovery, San Diego, CA) and the plates were incubated at room temperature for 2 hr. Fluorescence intensity (405 nm excitation, 460/530 nm emission) was measured using an Envision plate reader (PerkinElmer, Shelton, CT). For cytotoxicity, 4 uL/well of CellTiter-Glo reagent was added into the assay plates using an FRD. After 30 min incubation at room temperature, the luminescence intensity was measured using a ViewLux plate reader (PerkinElmer).
Take `OCCOCCN1CCN(C2=Nc3ccccc3Sc3ccccc32)CC1`: the Potency entry was “inactive”. In the case of `C=CCOC(=O)c1ccccc1C(=O)OCC=C`, the Potency result is “inactive”. On the same count and under the same terms, as for `O=C=NCCCCCCN=C=O`, the entry is “inactive”. The same measure, in the same setting: as for `Cc1ccc(S(N)(=O)=O)cc1`, the entry is “inactive”; as for `CC(C)c1ccc(S(=O)(=O)O)cc1`, “inactive”. On to `O=C(O)c1cc(=O)c2c(OCC(O)COc3cccc4oc(C(=O)O)cc(=O)c34)cccc2o1`, for which the Potency entry is “inactive”.

Consider `CCCSc1ccc2nc(NC(=O)OC)[nH]c2c1`, for which the Potency entry was “inactive”.

For the compound `Nc1cc([N+](=O)[O-])ccc1O`, the Potency entry is “inactive”.

`O=c1[nH]c(=O)n([C@H]2CCCO2)cc1F`: the Potency result was “inactive”. For `C[C@H]1C[C@@H]2[C@H]([C@@H](O)C[C@@]3(C)[C@H]2CC[C@]3(O)C(=O)CO)[C@@]2(C)C=CC(=O)C=C12`, the “activity change, negative = cytotoxicity” value was -2.05% [at 35.3 µM] (inactive). For the compound `CCCCN(CCCC)CCCC`, the Potency entry was “inactive”. For `COc1ccc(Nc2ccccc2)c(C)c1`, the “activity change, negative = cytotoxicity” value was 14% (inactive). Turning to `CC(=O)c1ccccc1`, the Potency result was “inactive”. `C=C(C)C(=O)Nc1ccc(Cl)c(Cl)c1`: the “activity change, negative = cytotoxicity” value was -27% (inactive).

In the case of `C=CCNC(N)=S`, the Potency was 38 µM (active) and inactive. Regarding `O=P(OC(CCl)CCl)(OC(CCl)CCl)OC(CCl)CCl`, the Potency entry is “inactive”. As to `OC[C@H]1O[C@@](CO)(O[C@H]2O[C@H](CO)[C@@H](O)[C@H](O)[C@H]2O)[C@@H](O)[C@@H]1O`, the “activity change, negative = cytotoxicity” value is -3.3% (inactive). Consider `C=C(C)C(=O)O[C@H]1C[C@@H]2CC[C@@]1(C)C2(C)C`, for which the Potency is 15.4 µM (active) and inactive. `O=C(OCCOCCOC(=O)c1ccccc1)c1ccccc1`: the “activity change, negative = cytotoxicity” value is -16.4% (inactive).

Consider `O=C(O)c1ccc2c(c1)C(=O)OC2=O`, for which the Potency result is “inactive”.

On to `O=S(=O)(O)c1ccc2ccccc2c1`, for which the “activity change, negative = cytotoxicity” value is -4.95% (inactive). In the case of `COS(C)(=O)=O`, the Potency result was “inactive”. Take `C#C[C@]1(O)CC[C@H]2[C@@H]3CCC4=CC(=O)CC[C@@H]4[C@H]3CC[C@@]21C`: the “activity change, negative = cytotoxicity” value is -15.5% [at 35.3 µM] (inactive). As for `Cc1occc(=O)c1O`, the Potency result is “inactive”. `O=S1(=O)CC=CC1`: the Potency result is “inactive”. On to `Cc1ccc(N(C)C)cc1`, for which the Potency result was “inactive”. For `C[Si](O[Si](C)(C)C)O[Si](C)(C)C`, the Potency result is “inactive”.

For `c1ccc(OCCOc2ccccc2)cc1`, the Potency result was “inactive”.

In the case of `O=C(O)[C@H](O)[C@@H](O)[C@H](O)[C@H](O)CO`, the Potency result was “inactive”. As for `O=C(O)CCCC[C@@H]1SC[C@@H]2NC(=O)N[C@@H]21`, the Potency result was “inactive”. `CCCCCCCCCCCCCCCO`: the Potency entry is “inactive”.

Regarding `N[C@@H](Cc1cc(I)c(Oc2cc(I)c(O)c(I)c2)c(I)c1)C(=O)O`, the Potency entry was “inactive”. On to `CN(C)CCC(c1ccc(Cl)cc1)c1ccccn1` (stereo not given), for which the Potency was 55.1 µM (active). On to `O=[N+]([O-])c1ccc(/C=C/c2ccc([N+](=O)[O-])cc2S(=O)(=O)O)c(S(=O)(=O)O)c1`, for which the Potency entry is “inactive”. On the same count and under the same terms, as for `OCCOCCOCCO`, the entry is “inactive”; as for `CCN(CC)c1ccc(C(=O)c2ccccc2C(=O)O)c(O)c1`, “inactive”; as for `CN(C)CCCN`, “inactive”. For `CCCCC(CC)COC(=O)CCCCC(=O)OCC(CC)CCCC` (stereo not given), the Potency entry is “inactive”. Take `CCCCCOC(C)=O`: the Potency result was “inactive”. Turning to `CC(C)(N)CO`, the Potency entry is “inactive”.
